High-throughput results as filed in PubChem BioAssay.
Platelet DG rel = modulates dense granule release in human platelets; inhibition, %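 (compounds screened at 7.5 µM in platelet-rich plasma)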; human platelet-rich plasma, SFLLRN dense granule ATP release, luminescence; AID 1663; actives 0.22% (n = 300,000);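 active = mean replicate score, as percent of positive control, at or above 50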
HSP90 inh = blocks HSP90-mediated luciferase refolding in reticulocyte lysate | AID 1789 | actives 0.91% (n = 290,000) | Rabbit reticulocyte lysate, luciferase refolding luminescence, 3 h | inhibition, % at 5.6 µM;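 active = inhibition above the screen-wide mean plus 3 SD, computed separately per campaign, cut at about 16% in these data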;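 also: 0% = DMSO wells and 100% = 60 µM geldanamycin wells; inhibitors lower the luminescence because luciferase stays unfolded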
TWEAK-Fn14 inh = TWEAK-Fn14 signaling inhibition. AID 1159606. TWEAK-stimulated Fn14 reporter cells, luciferase luminescence, 8 h. actives 2% (n = 360,000). inhibition, % at 10 µM; in the data active = inhibition above about 50%
C8 TRAIL sens = caspase-8 TRAIL sensitization. NB7+C8 cells + TRAIL, ATPlite viability luminescence. inhibition (viability loss, TRAIL sensitization), % at 10 µM. actives 1% (n = 360,000). AID 624354;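 active = compounds causing at least 50% loss of cell viability in the single-dose screen, relative to plate controls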
PPC-1+TRAIL kill = kills PPC-1 cancer cells in the presence of TRAIL | AID 1443 | cell killing (% activity), % at 4 µM or 5 µM | actives 0.41% (n = 220,000) | PPC-1 cells + TRAIL, ATPLite viability luminescence;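 active = cell killing above 50% in the first pass at 4 µM, then a duplicate retest at 5 µM averaging 50% or more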;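 also: plate controls were cells with TRAIL plus DMSO for no effect and medium-only wells lacking cells for full effect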
TROY signal inh = TROY signaling inhibition; Q293 LMP1-TROYcd NF-kB luciferase reporter, 4 h; inhibition, % at 10 µM; actives 0.98% (n = 360,000); AID 1347056;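 active = compounds whose plate-normalised and pattern-corrected inhibition of the luciferase reporter signal at the single screening dose is 50% or more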
Active calls of the source: *; ? = inconclusive; · = no result shown. Compounds with a hit are over-represented: about 3.5% of the library has one in this group of screens.

SMILES | Platelet DG rel | HSP90 inh | TWEAK-Fn14 inh | C8 TRAIL sens | PPC-1+TRAIL kill | TROY signal inh
O=C(CCC(=O)N1CCN(Cc2ccccc2)CC1)Nc1nnc(C2CCCCC2)s1 | -7 | -3 | -1 | 6 | · | -6
COC(=O)c1nn(-c2nc(-c3ccc(OC)c(OC)c3)cc(C(F)(F)F)n2)cc1[N+](=O)[O-] | -2 | 0 | -34 | -8 | 9 | -17
Cc1c(Cc2ccccc2)sc(/N=C/c2ccc3ccccc3c2)c1C(N)=O | · | -2 | 60* | 12 | 6 | -64
Cc1c(C)c2ccc(OCC(=O)N3CCC(C(=O)O)CC3)cc2oc1=O | -2 | 16* | 4 | 12 | · | -2
CN(C)c1ccc(Sc2ccc3nc(N)nc(N)c3c2)cc1 | · | · | 32 | 71* | · | 32
O=C(COc1ccccc1[N+](=O)[O-])Nc1ccc(NC(=O)c2cc3ccccc3o2)cc1 | -3 | -1 | 1 | 35 | 29 | 52*
Cn1cnc([N+](=O)[O-])c1S(=O)(=O)Oc1ccc(Cl)cc1 | · | · | 15 | 19 | · | 47
CCOC(=O)c1ccc(NC(=S)NCc2ccco2)cc1 | 5 | 0 | -21 | 22 | 16 | -7
Cc1ccc(N=C2C(=O)Nc3ccccc32)cc1 | 2 | -1 | -7 | -15 | · | -47
CCNS(=O)(=O)c1ccc(NC(=O)Cn2nc(C(F)(F)F)cc2C)cc1 | -8 | -4 | 87* | -6 | 7 | ·
O=CC1=C(c2ccccc2)Oc2ccccc2O1 | 1 | 2 | 58* | 27 | · | 38
O=C(CCN1C(=O)c2ccccc2C1=O)c1cnc[nH]1 | · | · | 8 | -3 | · | -5
O=S(=O)(NCc1ccncc1)c1ccc(F)c(F)c1 | · | · | 8 | -4 | · | 17
O=C(Nc1ccc(NC(=O)c2cccs2)cc1)c1ccccc1 | 9 | -2 | 0 | 1 | · | -23
CSc1ccc(CNc2ccccc2)cc1 | -3 | -4 | · | · | 10 | ·
CCN(CC)S(=O)(=O)c1ccc(Cl)c(NC(=O)COC(=O)c2nc3nc(C)cc(C)n3n2)c1 | · | · | 9 | -14 | · | -6
COc1ccc(-c2[nH]ncc2-c2ccc(Cl)cc2)c(O)c1 | -1 | -4 | 14 | 4 | 16 | 14
Cc1ccc(S(C)(=O)=O)cc1C(=O)NC(C)C1CC2CCC1C2 (stereo not given) | -1 | -4 | -13 | -5 | · | -16
CCOC(=O)CN1C(=O)SC(CC(=O)Nc2nccs2)C1=O (stereo not given) | 5 | 3 | 67* | 60* | 11 | ·
Cc1cc(N2CCN(c3nc(-c4ccccc4)cs3)CC2)c2ccccc2n1 | -7 | 0 | 66* | 17 | 4 | -28
COc1ccc([N+](=O)[O-])cc1NC(=S)NC(NC(=O)C(c1ccccc1)c1ccccc1)C(Cl)(Cl)Cl (stereo not given) | 3 | 2 | 63* | 28 | 16 | 24
O=C(Nc1ccc(Oc2ccccc2)cc1)C1CCN(c2c3c(nc4ncnn24)CCC3)CC1 | -4 | 3 | 79* | 40 | -5 | 51*
O=C(CCCN1C(=O)/C(=C/c2cccs2)SC1=S)NNC(=O)c1cccnc1 | -3 | 0 | -2 | 14 | 6 | 14
Nc1nnc(SCc2ccc(Cl)cc2)s1 | ? | -1 | 68* | -11 | 30 | ·
COc1ccc2[nH]c(C(=O)N3CCC(CO)(Cc4cccc(C(F)(F)F)c4)CC3)c(C)c2c1 | -1 | -5 | 22 | -9 | · | 53*
SMILES | Platelet DG rel | HSP90 inh | TWEAK-Fn14 inh | C8 TRAIL sens | PPC-1+TRAIL kill | TROY signal inh
CCc1nc2c(s1)CCc1onc(-c3ccc(Cl)cc3)c1-2 | -5 | · | 9 | 10 | · | -8
O=S(=O)(c1ccc(OC(F)(F)F)cc1)N1CCC(O)(c2cccc(C(F)(F)F)c2)CC1 | -7 | 2 | 16 | 7 | · | 58*
NC(=O)c1sc2nc(-c3ccccc3)c3c(c2c1N)CCCC3 | -13 | 9 | 8 | 1 | · | 17
CNc1ncc(C(=O)c2ccc(-c3ccccc3)cc2)s1 | 2 | 1 | -15 | 39 | -2 | -55
O=C(Nc1nc2c(s1)CCCC2)C1COc2ccccc2O1 (stereo not given) | 1 | 51* | 82* | 34 | 19 | 71*
Nc1nc(SCC(=O)c2ccc(Cl)cc2)c2ncn(C3OC(CO)C(O)C3O)c2n1 (stereo not given) | · | · | 32 | 0 | · | 1
O=C(CSc1nnc(NC(=O)c2ccc(F)cc2)s1)NCc1ccco1 | 16 | 2 | 7 | 56* | · | -40
CN(CCCC(=O)N1CCCC(C(N)=O)C1)S(=O)(=O)c1ccc(F)cc1 (stereo not given) | -11 | 2 | 68* | -2 | · | -7
Cc1ccccc1Cn1c(-c2cncs2)nc2ccccc21 | -4 | -1 | -70 | 4 | -1 | 12
O=C(Nc1nc2cc3c(cc2s1)OCCO3)C1CCCCC1 | · | · | 46 | 20 | · | 36
COc1ccc2c(c1)c(CC(=O)OCC(N)=O)c(C)n2C(=O)c1ccc(Cl)cc1 | 0 | -2 | 25 | -2 | 18 | 54*
Brc1ccc2[nH]c3c(c2c1)CCC3 | -11 | 4 | -53 | 13 | 13 | 9
O=C(Nc1ccc(N2CCOCC2)c(F)c1)c1cccs1 | -17 | 3 | 9 | 56* | · | -32
CCCCN1C(=O)C(CC(=O)NCCCCc2ccccc2)CC(C(=O)N(C(C)C)C(C)C)=C1C (stereo not given) | · | · | 1 | 7 | · | -6
